Data on 35 compounds can be found in PubChem BioAssay.

This assay can be described thus: probe aNOTCH3 binding on compound microarray – biochemical, small-molecule microarray, 635/667 nm fluorescence, primary screen (AID 1120).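 Note: probe is a biotin-tagged antibody raised against NOTCH3 rather than NOTCH3 protein; score merges spot fluorescence near 667 nm with spot signal to noise.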 The following applies: higher = more signal.
Consider `COc1ccc([C@H]2OC[C@@H]3C[C@@H](Cc4ccccc4)C(=O)N32)cc1`, for which the composite z-score is 0.111. For `COCCCNC(=O)[C@@H]1c2ccccc2C(=O)N(Cc2ccccc2Cl)[C@H]1c1ccc(CO)cc1`, the composite z-score was -0.147. Then `O=C1C2C=CC(C(O)c3cccc4ccccc34)N(Nc3ccccc3F)C2C(=O)N1c1ccccc1` (stereo not given), with 0.614; and `COC(=O)[C@@]1(CCS(=O)(=O)c2ccccc2)N=C(c2ccc(OCCCO)cc2)O[C@H]1c1ccccc1CN=[N+]=[N-]`, with 0.0807; and `C=C[C@H](OC)[C@@H](OC(=O)Nc1ccc(OC)cc1)c1ccc(O)c(F)c1`, with -0.333.

Turning to `C=CCC(OC(C)=O)[C@@H]1[C@@H](N(Cc2ccc(-c3ccccc3)cc2)C(=O)c2cccc3ccccc23)c2cc(OCCCO)ccc2N1C(=O)c1ccc(-c2ccccc2)cc1` (stereo not given in full), the composite z-score is 0.0897. Then `C=CCOC(=O)[C@H]1[C@@H]2C(=O)O[C@@H](c3ccccc3)[C@@H](c3ccccc3)N2[C@@H](c2ccc(OCCOC(=O)[C@H]3C[C@H]4C(=O)N[C@@H](CCCC[N+](C)(C)C)C(=O)N4[C@H]3c3ccc(O)cc3)cc2)[C@]12C(=O)Nc1ccc(I)cc12`, with 0.191; and `COC(=O)[C@@]1(Cc2ccc(OC)cc2)[C@@H]2C(=CC(=O)[C@H]2CC(=O)C(=O)N2CCCC2)CN1C(=O)c1ccccc1`, with 0.132; and `C[C@H]1NC(=O)[C@@]23C(=O)N[C@@H](Cc4ccccc4)C2[C@H](C)[C@@]2(C)O[C@H]2C3/C=C/C/C=C\CNC(=O)[C@@H]2CCCN2C1=O` (stereo not given in full), with -0.229. In turn, `O=C(OCc1ccccc1)C1=CCC2c3[nH]c4ccccc4c3C(=O)C1N2S(=O)(=O)c1ccccc1[N+](=O)[O-]` (stereo not given) gave a composite z-score of 0.6. With `COC(=O)[C@@]1(Cc2ccc(OC)cc2)[C@H]2c3cc(C(=O)N4CCCC4)n(Cc4ccc(C)c(F)c4F)c3C[C@H]2CN1C(=O)c1ccccc1`, the composite z-score was found to be 0.538.

Turning to `C=CCOC(=O)[C@H]1[C@@H]2C(=O)O[C@@H](c3ccccc3)[C@@H](c3ccccc3)N2[C@@H](c2ccc(OCCOC(=O)[C@H]3C[C@H]4C(=O)N[C@@H](CCCCNC(C)=O)C(=O)N4[C@H]3c3cccc(OCCO)c3)cc2)[C@]12C(=O)Nc1ccccc12`, the composite z-score was -0.0026. In the case of `CC(C)c1ccc(NN2C(C(O)c3ccc(B(O)O)cc3)C=CC3C(=O)N(c4ccccc4)C(=O)C32)cc1` (stereo not given), the composite z-score is 0.216. The result for `CCCC=C(CCC)[C@@H](NC(=O)c1cccs1)c1ccc(C(F)(F)F)cc1` reads 0.224; that for `COc1ccc(C#Cc2ccc3c(c2)[C@]2(C(=O)N3)[C@H](C(=O)Nc3nc4ccccc4s3)[C@H]3C(=O)O[C@H](c4ccccc4)[C@H](c4ccccc4)N3[C@@H]2c2ccc(O)cc2)cc1`, 1.29. Then `CCCCCCc1nc(-c2cc(C)c(OC)c(C)c2)cc2c1[Si](C(C)C)(C(C)C)OC2`, with -0.0111; and `COCCOC(=O)N1C(=O)[C@@]2(c3cc(C#Cc4ccc(OC)cc4)ccc31)[C@H](c1ccccc1OCCO)N1[C@H](c3ccccc3)[C@H](c3ccccc3)OC(=O)[C@H]1[C@@H]2C(=O)NC[C@H](O)c1ccccc1`, with 0.156. In the case of `COC(=O)C(CC#Cc1ccc2c(c1)[C@]1(C(=O)N2)[C@H](c2ccc(OCCO)cc2)N2[C@H](c3ccccc3)[C@H](c3ccccc3)OC(=O)[C@H]2[C@@H]1C(=O)N1CCc2cc(OC)c(OC)cc2C1)C(=O)OC`, the composite z-score stood at 0.407.

Take `COCCOC(=O)N1C(=O)[C@@]2(c3cc(C#CCC(C(=O)OC)C(=O)OC)ccc31)[C@H](c1ccccc1OCCO)N1[C@H](c3ccccc3)[C@H](c3ccccc3)OC(=O)[C@H]1[C@@H]2C(=O)N1CCN(c2ncccn2)CC1`: the composite z-score was 0.225. `O=C(c1ccccc1)N1C(=O)[C@]2(COC(c3ccc(OCCCO)cc3)=N2)Cc2ccccc21` gave a composite z-score of 0.201. The result for `COc1ccc([Si](C)(C)[C@@H]2[C@@H](CCO)O[C@]3(C(=O)N(Cc4ccc(N(C=O)c5ccccc5)cc4)c4ccccc43)[C@H]2C)cc1` reads 0.0842; that for `O=C1c2ccccc2[C@](Cc2ccccc2I)(C(=O)NCC(F)(F)F)[C@H](c2ccc(CO)cc2)N1Cc1ccccc1Cl`, 0.0445.

The compound `COCCOC(=O)N1C(=O)[C@@]2(c3cc(C#CCCO)ccc31)[C@H](C(N)=O)[C@H]1C(=O)O[C@H](c3ccccc3)[C@H](c3ccccc3)N1[C@@H]2c1ccc(O)cc1` showed a composite z-score of -0.159. Take `C=C(CCCC)/C(=C/C[C@@H](OC(=O)c1ccncc1)c1ccc(OCCO)cc1)c1cc(C(=O)OC)ccc1OC`: the composite z-score was -0.0288. In the case of `C=CCN1C(=O)[C@]2(O[C@H](CCn3cc([C@H](O)c4ccccc4)nn3)[C@@H]([Si](C)(C)c3ccc(OC)cc3)[C@@H]2C)c2ccccc21`, the composite z-score was -0.253. For the compound `[N-]=[N+]=NCc1ccccc1[C@@H]1OC(c2ccc(OCCCO)cc2)=N[C@]1(Cc1ccccc1)C(=O)NCC(O)CO` (stereo not given in full), the composite z-score was determined as 0.271. Consider `COc1cc2c(cc1OC)CN(C(=O)[C@H]1[C@@H]3C(=O)O[C@@H](c4ccccc4)[C@@H](c4ccccc4)N3[C@@H](c3ccc(O)cc3)[C@]13C(=O)Nc1ccc(C#CCCO)cc13)CC2`, for which the composite z-score is 0.176. `C=CCNC(=O)[C@@H]1[C@H]2C(=O)O[C@H](c3ccccc3)[C@H](c3ccccc3)N2[C@H](c2ccccc2OCCO)[C@@]12C(=O)N(C(=O)OCCOC)c1ccccc12` had a composite z-score of 0.492.

Consider `CC1(C)[C@@H]2CC(C(O)C3C=CC4C(=O)N(c5ccccc5)C(=O)C4N3Nc3ccc([N+](=O)[O-])cc3)=C[C@H]1C2` (stereo not given in full), for which the composite z-score worked out at 0.101. Then `C=CCNC(=O)[C@H]1[C@@H]2C(=O)O[C@@H](c3ccccc3)[C@@H](c3ccccc3)N2[C@@H](c2ccccc2OCCO)[C@]12C(=O)Nc1ccc(C#CCC(C(=O)OC)C(=O)OC)cc12`, with 0.308; and `O=C1C2C=CC(C(O)c3cc(C(F)(F)F)cc(C(F)(F)F)c3)N(n3cnnc3)C2C(=O)N1Cc1ccccc1` (stereo not given), with -0.0391; and `COc1cc(NN2C(C(O)c3ccco3)C=CC3C(=O)N(c4ccccc4)C(=O)C32)cc(OC)c1OC` (stereo not given), with -0.0328. In turn, `CN(C)CCCCCCNC(=O)[C@@H]1C[C@@H]2C(=O)N[C@@H](Cc3ccccc3)C(=O)N2[C@@H]1c1ccc(O)cc1` yielded a composite z-score of 0.299. The result for `CC(C)NC(=O)[C@@]1(c2ccc([N+](=O)[O-])cc2)CC(=O)N(C2CCCCC2)[C@@H]1c1ccc(CO)cc1I` reads -0.0647; that for `C=CC[C@]1(C(=O)NCc2ccccc2)N=C(c2ccc(OCCCO)cc2)O[C@H]1c1ccccc1N=[N+]=[N-]`, 0.174.
